Reference: PubChem BioAssay (NCI)
The panel holds about 83,000 compounds, 20% with a hit somewhere; the sample as a whole holds those more often.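 Cells were grown in 96-well plates and exposed to the test compound at a single concentration for 48 hours; results are reported as percent growth, with values below 10 considered active.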 Unmarked numbers belong to inactive results. Active and inactive are the calls of the source.

Experiments:
Assay in all cases: NCI-60 one-dose screen, 48 h (100 = growth as untreated, 0 = no growth, -100 = all killed)
Conditions in all cases: 10 µM unless noted
NCI-H23 lung = system: NCI-H23 lung
NCI-H226 lung = system: NCI-H226 lung
NCI-H322M lung = system: NCI-H322M lung
HOP-62 NSCLC = system: HOP-62 NSCLC
NCI-H460 lung = system: NCI-H460 lung
HOP-92 NSCLC = system: HOP-92 NSCLC
NCI-H522 lung = system: NCI-H522 lung
A549/ATCC NSCLC = system: A549/ATCC NSCLC
786-0 renal = system: 786-0 renal
COLO 205 colon = system: COLO 205 colon
DU-145 prostate = system: DU-145 prostate
K-562 leukemia = system: K-562 leukemia
MALME-3M melanoma = system: MALME-3M melanoma
MDA-MB-231 breast = system: MDA-MB-231 breast
RXF 393 renal = system: RXF 393 renal
SF-268 CNS = system: SF-268 CNS
SF-295 CNS = system: SF-295 CNS
SF-539 CNS = system: SF-539 CNS
UACC-257 melanoma = system: UACC-257 melanoma

Compound | growth (NCI-H23 lung) | growth (NCI-H226 lung) | growth (NCI-H322M lung) | growth (HOP-62 NSCLC) | growth (NCI-H460 lung) | growth (HOP-92 NSCLC) | growth (NCI-H522 lung) | growth (A549/ATCC NSCLC) | growth (786-0 renal) | growth (COLO 205 colon) | growth (DU-145 prostate) | growth (K-562 leukemia) | growth (MALME-3M melanoma) | growth (MDA-MB-231 breast) | growth (RXF 393 renal) | growth (SF-268 CNS) | growth (SF-295 CNS) | growth (SF-539 CNS) | growth (UACC-257 melanoma)
COc1ccc(C(=O)/C=C/c2cc3c(c(OC)c2)OCC(=O)N3)cc1 | 58.5% | 87.6% | 87.8% | 87.4% | 9.81% (active) | 39.5% | 46.4% | 78% | 14.5% | 77% | -20.7% (active) | 7.5% (active) | 88.4% | 67.7% | 49.7% | 21.4% | 88.7% | 7.09% (active) | 91.6%
CCCc1cc(=O)oc2c3c(c4c(c12)OC(C)(C)C=C4)O[C@@H](C)[C@H](C)C3=O | 61.1% | 89.8% | 81% | 102% | 60.5% | 43.7% | 71.9% | 64.5% | 72.8% | 74.8% | 79.4% | 47.6% | 90% | 71.9% | 18.4% | 86.4% | 69.9% | 81% | 55.1%
NC(=O)CC1(O)C=C(Br)C(=O)C(Br)=C1 | 57.3% | -57.6% (active) | 113% | 108% | 104% | -50.9% (active) | -49.7% (active) | 112% | 70.8% | -66.1% (active) | 105% | -29.6% (active) | -34.3% (active) | 113% | -32.6% (active) | 89.3% | 115% | 96.1% | 80.9%
O=[N+]([O-])c1cccc(/C=C/c2ccccn2)c1 | 76.1% | 74.9% | 134% | 73.2% | 91% | 34.7% | 72.1% | 73.5% | 53.3% | 105% | 78.3% | 67.4% | 114% | 87.3% | 69.3% | 76.9% | 71.1% | 68.6% | 102%
COC1(CC[C@@H](C)COC2OC(CO)C(O)C(O)C2O)O[C@H]2C[C@H]3[C@@H]4CC=C5C[C@@H](OC6OC(CO)C(OC7OC(C)C(O)C(O)C7O)C(O)C6OC6OC(C)C(O)C(O)C6O)CC[C@]5(C)[C@H]4CC[C@]3(C)[C@H]2[C@@H]1C (some centres not stated) | -63% (active) | -57.2% (active) | -85.2% (active) | -83% (active) | -90.2% (active) | -62% (active) | -60.9% (active) | -64.7% (active) | -94.3% (active) | -12.2% (active) | -96.2% (active) | -22.9% (active) | -87.3% (active) | -70% (active) | -78.1% (active) | -90.7% (active) | -81.9% (active) | -99% (active) | -47.4% (active)
Cc1ccc(O)c(C(=O)c2ccccc2Cl)c1 | 94.3% | 100% | 109% | 98.3% | 109% | 112% | 102% | 104% | 99.1% | 138% | 126% | 91.4% | 106% | 109% | 104% | 104% | 94.6% | 96% | 108%
Nc1c(C(=O)c2ccc(Cl)s2)sc2nc3c(cc12)CCCC3 | 91.5% | 96.6% | 103% | 97.3% | 98.6% | 82.5% | 83.1% | 100% | 106% | 110% | 110% | 101% | 100% | 108% | 113% | 104% | 102% | 96.8% | 105%
CCCCCCCCCCCCCCCCCC1=NCCN1C(=O)OCCO | 76.9% | 78.5% | 51.1% | 52.6% | 7.14% (active) | 56.5% | 11.1% | -72.4% (active) | 87.2% | -72.9% (active) | -3.11% (active) | 1.39% (active) | 94% | -25.6% (active) | 49.8% | 31.4% | 23.3% | -25.7% (active) | 62.9%
